This is an account of results in PubChem BioAssay.

The structures appear in SMILES notation. The source made the active and inactive calls.

Assay [1] is described as follows: small molecules captured by biotinylated probe aFSTL3 – biochemical, small-molecule microarray, fluorescence 635/667, stem cell growth factor project, primary screen (AID 1064).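 Note: measures binding of the biotinylated anti-FSTL3 antibody to printed compounds.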 Particulars: higher = more signal.
Assay [2] can be described thus: binders from COS7 lysate, DM2A8 probe, primary screen, torsin A project, cell lysate, small-molecule microarray, fluorescence 635/667 (AID 1065). Particulars: higher = more signal, COS7 lysate expressing mutant human TOR1A.
A short description of assay [3]: small molecules captured by biotinylated probe aFGF2 – biochemical, small-molecule microarray, fluorescence 635/667, stem cell growth factor project, primary screen (AID 1067).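 Note: measures binding of biotinylated aFGF2 protein to printed compounds on slides; z-score merges feature fluorescence and signal-to-noise across triplicate slides.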 Particulars: higher = more signal.
The nature of assay [4]: small molecules captured by biotinylated probe aFGF10 – biochemical, small-molecule microarray, fluorescence 635/667, stem cell growth factor project, primary screen (AID 1071).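 Note: score merges 667 nm spot intensity and signal to noise from triplicate slides.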 Particulars: higher = more signal.
The target in assay [5] is Neurogenic locus notch homolog protein 2 (Homo sapiens) (UniProt Q04721). The assay is described as follows: small molecules binding Notch2 protein – biochemical, small-molecule microarray, 635 nm fluorescence, stem cell growth factors, primary screen (AID 1073). Particulars: higher = more signal.
Neurogenic locus notch homolog protein 2 (Homo sapiens), sequence (Q04721 whole entry, looked up, canonical isoform): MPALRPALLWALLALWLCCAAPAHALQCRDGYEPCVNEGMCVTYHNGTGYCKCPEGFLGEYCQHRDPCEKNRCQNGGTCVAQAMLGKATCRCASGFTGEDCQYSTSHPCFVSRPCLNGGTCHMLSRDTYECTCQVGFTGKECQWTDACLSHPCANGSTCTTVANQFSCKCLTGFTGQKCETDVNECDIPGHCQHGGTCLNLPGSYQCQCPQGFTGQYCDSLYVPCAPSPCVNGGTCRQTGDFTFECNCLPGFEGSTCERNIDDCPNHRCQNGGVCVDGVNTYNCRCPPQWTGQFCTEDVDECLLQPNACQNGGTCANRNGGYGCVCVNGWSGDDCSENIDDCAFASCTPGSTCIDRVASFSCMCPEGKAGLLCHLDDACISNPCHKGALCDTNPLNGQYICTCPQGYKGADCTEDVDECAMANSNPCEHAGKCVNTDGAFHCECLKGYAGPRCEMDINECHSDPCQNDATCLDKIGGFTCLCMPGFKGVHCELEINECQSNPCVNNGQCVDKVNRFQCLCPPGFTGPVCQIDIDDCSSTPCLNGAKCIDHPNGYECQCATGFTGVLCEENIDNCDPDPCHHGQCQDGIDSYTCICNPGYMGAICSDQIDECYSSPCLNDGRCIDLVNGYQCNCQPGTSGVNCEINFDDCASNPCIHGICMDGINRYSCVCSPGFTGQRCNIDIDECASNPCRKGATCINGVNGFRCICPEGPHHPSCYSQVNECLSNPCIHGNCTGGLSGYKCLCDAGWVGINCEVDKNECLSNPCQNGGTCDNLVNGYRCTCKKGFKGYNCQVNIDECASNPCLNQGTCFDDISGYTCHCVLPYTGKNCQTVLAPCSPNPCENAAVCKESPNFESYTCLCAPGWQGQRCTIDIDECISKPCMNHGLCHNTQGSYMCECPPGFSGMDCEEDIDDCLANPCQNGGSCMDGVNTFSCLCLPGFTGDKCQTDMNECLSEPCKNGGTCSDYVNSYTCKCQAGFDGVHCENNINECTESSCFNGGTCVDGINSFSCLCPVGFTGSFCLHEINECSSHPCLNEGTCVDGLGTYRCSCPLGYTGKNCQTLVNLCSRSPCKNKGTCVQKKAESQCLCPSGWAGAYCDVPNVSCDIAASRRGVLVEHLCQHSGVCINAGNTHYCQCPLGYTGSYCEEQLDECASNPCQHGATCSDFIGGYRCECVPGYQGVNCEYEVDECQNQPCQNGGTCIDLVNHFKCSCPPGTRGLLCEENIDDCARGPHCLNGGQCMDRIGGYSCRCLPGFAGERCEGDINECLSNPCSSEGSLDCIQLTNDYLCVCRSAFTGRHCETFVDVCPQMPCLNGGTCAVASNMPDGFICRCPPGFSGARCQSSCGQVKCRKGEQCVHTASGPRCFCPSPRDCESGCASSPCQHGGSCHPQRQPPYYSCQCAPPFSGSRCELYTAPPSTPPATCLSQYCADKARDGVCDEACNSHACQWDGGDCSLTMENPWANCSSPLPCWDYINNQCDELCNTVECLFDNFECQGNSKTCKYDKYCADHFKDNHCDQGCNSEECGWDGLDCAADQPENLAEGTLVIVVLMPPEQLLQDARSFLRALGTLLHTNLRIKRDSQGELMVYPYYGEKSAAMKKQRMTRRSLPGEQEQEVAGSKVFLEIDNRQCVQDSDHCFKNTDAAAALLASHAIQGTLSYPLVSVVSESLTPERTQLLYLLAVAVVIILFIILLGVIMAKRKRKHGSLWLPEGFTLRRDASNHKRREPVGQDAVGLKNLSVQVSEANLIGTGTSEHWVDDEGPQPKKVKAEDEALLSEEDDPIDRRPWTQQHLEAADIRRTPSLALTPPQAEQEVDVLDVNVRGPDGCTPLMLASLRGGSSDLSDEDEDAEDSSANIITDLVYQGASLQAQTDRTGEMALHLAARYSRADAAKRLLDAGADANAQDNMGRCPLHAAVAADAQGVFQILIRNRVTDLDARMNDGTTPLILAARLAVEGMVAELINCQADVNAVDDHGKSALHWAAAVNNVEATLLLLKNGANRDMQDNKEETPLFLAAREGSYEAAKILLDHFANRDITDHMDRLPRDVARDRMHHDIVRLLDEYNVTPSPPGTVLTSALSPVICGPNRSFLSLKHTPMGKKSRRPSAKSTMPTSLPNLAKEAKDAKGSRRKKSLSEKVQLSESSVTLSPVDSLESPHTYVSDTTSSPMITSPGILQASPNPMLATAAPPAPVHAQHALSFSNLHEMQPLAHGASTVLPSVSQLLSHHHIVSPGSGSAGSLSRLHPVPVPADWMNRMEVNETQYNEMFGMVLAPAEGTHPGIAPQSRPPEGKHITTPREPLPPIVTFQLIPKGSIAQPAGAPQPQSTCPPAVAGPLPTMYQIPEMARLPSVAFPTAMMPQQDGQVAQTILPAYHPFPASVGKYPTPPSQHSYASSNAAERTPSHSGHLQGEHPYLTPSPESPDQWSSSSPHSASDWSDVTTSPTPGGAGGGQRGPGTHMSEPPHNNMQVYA
Assay [6] has as its target Pro-neuregulin-1, membrane-bound isoform (Homo sapiens) (UniProt Q02297). Put plainly: small molecules binding neuregulin-1 protein – biochemical, small-molecule microarray, fluorescence 635/667, psychiatric disease protein project, primary screen (AID 1075).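 Note: score combines 667 nm spot fluorescence with signal to noise.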 Particulars: NRG1 binding, 635 nm fluorescence, higher = more signal.
In assay [7] the test system is Neuregulin-1 EGF-like domain. The assay is described as follows: small molecules binding NRG1 EGF domain – biochemical, small-molecule microarray, 635 nm fluorescence, primary screen (AID 1081).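 Note: binding of the protein to compounds printed on small-molecule microarray slides.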 Particulars: higher = more signal.
The nature of assay [8]: FRG1 expression reporter modulators in myotubes – cell-based, C2C12 myotubes, firefly/Renilla luciferase, luminescence, FRG1 inhibition for FSHD, primary screen (AID 1084). Particulars: FRG1 promoter luciferase, higher = more signal, called active from +8 up or from −8 down.
A short description of assay [9]: small molecules captured by biotinylated probe aFST – biochemical, small-molecule microarray, fluorescence 635/667, stem cell growth factor project, primary screen (AID 1086).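 Note: score merges 667 nm fluorescence with signal-to-noise of each printed compound spot.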 Particulars: higher = more signal.
A short description of assay [10]: binders of probe aHhip on microarray, primary screen, stem cell growth factor project, biochemical, small-molecule microarray, fluorescence 635/667 (AID 1087).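 Note: score merges spot fluorescence at 667nm with spot signal to noise ratio.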 Particulars: higher = more signal.
The subject of assay [11] is PRMT1 (protein arginine N-methyltransferase 1). The assay is described as follows: small molecules binding arginine methyltransferase PRMT1 – biochemical, small-molecule microarray, 635 nm fluorescence, primary screen (AID 1088).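 Note: binding of Prmt1 protein to compounds spotted on small-molecule microarray slides.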 Particulars: higher = more signal.
Assay [12] can be described thus: growth effects on S. cerevisiae YJM789 – YJM789 clinical isolate, OD600, 24 h, basal, primary screen (AID 1089).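 Note: growth of clinical yeast isolate S. cerevisiae YJM 789 seeded 1000 cells per well; test concentration not given here.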 Particulars: higher = more signal, called active from +8 up or from −8 down.
A short description of assay [13]: S. pombe growth modifiers, basal conditions – strain 972, OD600, 24 h, no modulator, primary screen (AID 1090).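 Note: basal condition with compound alone and no growth modifier present; test concentration not given here.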 Particulars: S. pombe 972 growth, higher = more signal, called active from +8 up or from −8 down.
A short description of assay [14]: budding yeast growth modifiers under rapamycin – strain BY4716, OD600, 96 h, primary screen (AID 1091). Note: test concentration not given here. Particulars: S. cerevisiae BY4716 + rapamycin, higher = more signal, called active from +8 up or from −8 down.
The target of assay [15] is Torsin-1A-interacting protein 2 (Homo sapiens) (UniProt Q8NFQ8). The assay is described as follows: small molecules binding lysate-expressed LULL1 – cell lysate, human LULL1 lysate, 635/667 nm fluorescence, primary screen (AID 1092).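 Note: probe is lysate of COS7 cells overexpressing human LULL1; score merges per-feature 667 nm fluorescence with signal-to-noise.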 Particulars: small-molecule microarray, hLULL1 lysate binding, 635 nm fluorescence; higher = more signal.
Torsin-1A-interacting protein 2 (Homo sapiens), sequence (Q8NFQ8 whole entry, looked up): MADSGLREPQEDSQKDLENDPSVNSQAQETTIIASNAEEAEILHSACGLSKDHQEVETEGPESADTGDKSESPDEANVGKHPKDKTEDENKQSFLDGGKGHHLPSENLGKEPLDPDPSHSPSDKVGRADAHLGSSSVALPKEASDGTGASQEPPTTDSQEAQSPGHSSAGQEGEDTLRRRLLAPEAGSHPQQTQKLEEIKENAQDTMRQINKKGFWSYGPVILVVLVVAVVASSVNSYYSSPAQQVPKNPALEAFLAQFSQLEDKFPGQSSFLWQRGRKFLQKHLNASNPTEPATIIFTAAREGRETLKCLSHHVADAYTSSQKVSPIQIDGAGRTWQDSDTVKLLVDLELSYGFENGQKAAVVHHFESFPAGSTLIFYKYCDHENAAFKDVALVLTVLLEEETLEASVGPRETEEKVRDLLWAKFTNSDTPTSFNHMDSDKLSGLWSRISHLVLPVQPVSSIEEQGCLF
The nature of assay [16]: optical density change of DRC41 E. coli – strain DRC41, OD650, 24 h, E. coli filamentation project, primary screen (AID 1093).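 Note: MC1000 strain lacking acrAB efflux and sulA so SOS filamentation is blocked; test concentration not given here.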 Particulars: E. coli DRC41 growth, higher = more signal, called active from +8 up or from −8 down.
A short description of assay [17]: probe aLefty2 binding to arrayed compounds – biochemical, biotinylated probe, 635/667 nm fluorescence, primary screen (AID 1094).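 Note: score merges spot fluorescence near 667 nm with spot signal-to-noise ratio.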 Particulars: small-molecule microarray, higher = more signal.
In assay [18] the test system is Noggin (protein binding on small-molecule microarray). Put plainly: small molecules binding Noggin protein – biochemical, 635/667 nm fluorescence, primary screen (AID 1095).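 Note: score merges 667 nm feature fluorescence with signal to noise over triplicate slides.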 Particulars: 635 nm fluorescence, higher = more signal.
Assay [19] has as its target Neurogenic locus notch homolog protein 3 (Homo sapiens) (UniProt Q9UM47). Put plainly: small molecules binding NOTCH3 protein – biochemical, 635/667 nm fluorescence, primary screen (AID 1096). Particulars: small-molecule microarray, 635 nm fluorescence, higher = more signal.
Assay [20] can be described thus: probe aEGFR binding to arrayed compounds – biochemical, biotinylated probe, 635/667 nm fluorescence, primary screen (AID 1097).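 Note: probe is a biotinylated anti-EGFR antibody binding compounds printed on slides; score combines fluorescence near 667 nm and signal to noise of each spot.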 Particulars: small-molecule microarray, higher = more signal.

Pro-neuregulin-1, membrane-bound isoform (Homo sapiens), sequence (Q02297 whole entry, looked up, the tested form may be a part, canonical isoform): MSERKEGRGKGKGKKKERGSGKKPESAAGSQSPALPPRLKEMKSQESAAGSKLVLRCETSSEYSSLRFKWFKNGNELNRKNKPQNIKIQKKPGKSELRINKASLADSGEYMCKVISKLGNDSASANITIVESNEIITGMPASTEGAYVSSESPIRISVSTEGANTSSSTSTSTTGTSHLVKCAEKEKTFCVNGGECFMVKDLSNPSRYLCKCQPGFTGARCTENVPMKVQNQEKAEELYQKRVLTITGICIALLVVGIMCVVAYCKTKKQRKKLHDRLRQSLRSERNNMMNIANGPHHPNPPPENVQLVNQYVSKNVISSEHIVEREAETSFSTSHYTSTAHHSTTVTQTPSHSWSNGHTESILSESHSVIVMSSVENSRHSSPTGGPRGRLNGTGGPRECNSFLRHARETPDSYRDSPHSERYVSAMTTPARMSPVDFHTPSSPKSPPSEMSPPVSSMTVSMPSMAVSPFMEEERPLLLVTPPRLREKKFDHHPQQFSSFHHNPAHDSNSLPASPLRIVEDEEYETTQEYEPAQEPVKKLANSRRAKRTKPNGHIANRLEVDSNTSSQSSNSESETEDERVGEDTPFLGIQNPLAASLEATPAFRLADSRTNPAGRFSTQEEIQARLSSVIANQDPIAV

With `O=C1CCCC=C1C(O)c1ccc([N+](=O)[O-])cc1` (stereo not given), the composite z-score in assay [1] was -0.396; in assay [2], 0.267; in assay [3] it was -0.187; in [4], 0.535; in [5], 0.254; in assay [6] it was -0.832. In addition, the composite z-score is -0.0876 in assay [7]; -0.315 in assay [9]; -0.355 in assay [10]; 0.0679 in assay [11]; -0.33 in assay [15]; -0.114 in [17]. Moreover, the composite z-score came to 0.111 in [18], 0.273 in assay [19] and 0.613 in assay [20]. Also, the z-score in assay [8] is 0.925 (inactive); in assay [12] it was -0.293 (inactive); in assay [13], 0.0434 (inactive); in assay [14] it was -0.289 (inactive); in assay [16], 0.999 (inactive).
Take `CN1CCc2nc(-c3ccccc3)c(-c3ccccc3)cc2C1`: the composite z-score in assay [1] is -0.16; in assay [2] it was 0.0357; in assay [3] it was -0.128; in [4], 0.239; in [5] it was 0.521; in assay [6], -0.013. Also, the composite z-score in assay [7] was -0.326; in [9] it was -0.117; in assay [10], -0.148; in assay [11], -0.288; in assay [15], -0.0501; in [17] it was 0.361. For the same compound, the figures for the composite z-score in [18], in [19] and in assay [20] were 0.405, 0.157 and -0.0382, respectively. In addition, the z-score in assay [8] was -0.0006 (inactive); in [12], 0.0301 (inactive); in assay [13] it was 0.173 (inactive); in [14], -1.35 (inactive); in assay [16], 0.697 (inactive).
As for `CCOC(=O)CCN1C(=O)[C@H]2[C@@H]3C(=CC[C@H]2C1=O)C(=O)[C@H]1O[C@H]1[C@H]3O`, the composite z-score was -0.128 in assay [1]; -0.42 in assay [2]; -0.137 in [3]; -0.199 in [4]; -0.582 in assay [5]; -0.426 in assay [6]. In addition, the composite z-score in assay [7] is 0.503; in assay [9], -0.481; in assay [10], -0.137; in assay [11] it was -0.571; in assay [15], -0.0261; in [17], -0.27. Besides, the figures for the composite z-score in [18], in assay [19] and in assay [20] were -0.861, -1.75 and -0.122, respectively. Also, the z-score was -2.91 (inactive) in assay [8]; 0.151 (inactive) in assay [12]; 0.0483 (inactive) in assay [13]; -0.384 (inactive) in [14]; -0.518 (inactive) in [16].
